Measured values: PubChem BioAssay (NCI)
About 83,000 compounds went through this panel and 20% of them were active in at least one assay; those are over-represented in the sample as a whole.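 Testing used 96-well plates and a 48-hour single-concentration exposure. Example: -40 means 40% of the starting cells died.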 Unmarked numbers belong to inactive results. Active and inactive are the calls of the source. The calls were made as follows: active = growth percent below 10; inactive = the rest.

Key:
Test in all cases: NCI-60 one-dose screen, 48 h (100 = growth as untreated, 0 = no growth, -100 = all killed)
Conditions in all cases: 10 µM unless noted
[1] = test system: EKVX NSCLC
[2] = test system: SN12C renal
[3] = test system: UO-31 renal
[4] = test system: TK-10 renal
[5] = test system: CAKI-1 renal
[6] = test system: A498 renal
[7] = test system: CCRF-CEM leukemia
[8] = test system: MOLT-4 leukemia
[9] = test system: SR leukemia
[10] = test system: ACHN renal

SMILES	growth [1]	growth [2]	growth [3]	growth [4] [%]	growth [5]	growth [6]	growth [7]	growth [8]	growth [9]	growth [10]
Fc1ccc(-c2nc(C(Cl)Cl)nc3cc(-c4ccccc4)nn23)cc1	0.294% (active)	42.5%	40.9%	30.3	-21.4% (active)	-42.7% (active)	29.9%	6.63% (active)	0.553% (active)	
C=CCn1c(SCC(=O)c2ccc(Br)cc2)nnc1-c1c[nH]c2ccccc12	92.8%	95.6%	68.4%	134	90.2%		97.9%	91.2%	88.7%	
Clc1ccc(-c2cn3cc(Cc4ccc(Cl)c(Cl)c4)sc3n2)cc1	69.8%	76.6%	68.1%	112	42.6%	82.3%	79.7%	61%	94.5%	
Cc1cc2nc3c4cc(Cl)ccc4n(CC(=O)NCCN(C)C)c3nc2cc1C	73.8%	79.8%	-83.6% (active)	161	53.9%		-14.5% (active)	-19.4% (active)	-38% (active)	
CCOc1ccc2nc(NC(=O)c3ccc(C(F)(F)F)cc3)sc2c1	102%	101%	104%	95.4	98.1%	95.7%	92.1%	103%	89.5%	
CN1C(=S)N(C)C2C1NN=C1SC(c3ccccc3)=CC(=O)N12 (centres undefined)	80.9%	96.2%	88.3%	97.7	90.8%	103%	91%	89.8%	65.4%	
Cn1cc(-c2cc(N)n3nc(-c4cn(C)c5ccc(F)cc45)cc3n2)c2cc(F)ccc21	93.5%	11.8%	21.2%	48.7	56.5%	72.6%	3.2% (active)	3.58% (active)	-16.2% (active)	
C#Cc1nc(C2=C(C)C(OC(=O)CCC(=O)O)CC2)cs1 (centres undefined)	99.2%	101%	-19.3% (active)	157	101%		93.9%	106%	64.1%	
COc1ccc(C(=O)/C=C/c2ccc(OCc3ccc(C)cc3)c(OC)c2)cc1OC	61.4%	75.9%	58.6%	117	61.4%		32.2%		9.97% (active)	75.8%
Cc1ccc(CNS(=O)(=O)/N=C2\NC(=O)NC2=C(Cl)Cl)cc1	95.6%	26.4%	84.7%	48.8	94.6%	56.7%	16.1%	21%	69.5%	
Nc1cc(-c2c[nH]c3ccc(F)cc23)nc2cc(-c3c[nH]c4ccc(F)cc34)nn12	78.2%	99%	75.8%	118	77.8%	67.8%	7.99% (active)	39%	-22.1% (active)	
O=C(N/N=C/c1ccc(Cl)s1)c1[nH]c2ccc(Br)cc2c1-c1ccccc1	41.7%	50.4%	46.2%	111	23.8%		10.9%	14.1%	9.05% (active)	
N#Cc1c(-c2ccc(Cl)cc2)nc(SCc2ccccc2)nc1N1CCNCC1	71.6%	54.9%	53%	96	53.1%	79.7%	45.9%	52.7%	-24.8% (active)	
COc1cc(/C=C/C(=O)c2ccc(F)cc2)ccc1Oc1nc(NCCO)nc(N2CCOCC2)n1	82.8%	84.6%	61.2%	146	71.9%		4.33% (active)		-0.24% (active)	70.9%
N#Cc1c(-c2ccc(F)cc2)nc2c(C#N)c(Nc3ccccc3)nn2c1N	92.8%	97.7%	90.7%		90.7%	66.3%	96.1%	102%	93.3%	105%
N/C(=N\c1nc2c(Cl)cc(Cl)cc2s1)C(Cl)(Cl)Cl	13.4%	77.9%	45.8%		5.87% (active)	-44.4% (active)	83.7%	82.8%	85.1%	-32% (active)

SMILES	growth [1]	growth [2]	growth [3]	growth [4] [%]	growth [5]	growth [6]	growth [7]	growth [8]	growth [9]	growth [10]
OC1CCN(CCCOc2c3ccccc3nc3c2oc2ccc(Cl)cc23)CC1	14.8%	18.8%	12.8%		12.8%	-8.33% (active)	19.2%	9.39% (active)	8.25% (active)	5.57% (active)
[Cl][Ru].c1ccc(-c2cccc(-c3ccccn3)n2)nc1.c1ccc(-c2ccnc3c2ccc2c(-c4ccccc4)ccnc23)cc1	62.7%	20.1%	79.6%		80.3%	54.9%	38%	41.4%	11%	96.7%
O=C(CN1C(=O)/C(=C/c2ccccc2)SC1=S)N1CCOCC1	96.3%	94.7%	71.4%		93.7%	112%	88%	99.1%	85.8%	77.9%
CS(=O)(=O)c1ccc(-c2nc3ccccn3c2/C=N/Nc2nc(-c3ccc(Cl)cc3)cs2)cc1	96.8%	102%	76.2%		91.8%	79.9%	85.6%	82%	95.1%	101%
COc1cc2nc(-c3ccc(Cl)cc3)cc(OCCCNCC3CCCO3)c2cc1OC (centres undefined)	67.1%	47.3%	57.3%		17.3%	47.9%	49.1%	40.6%	19.5%	46.6%
CCOC(=O)c1c(Nc2ccccc2)nn2c(N)c(C#N)c(-c3ccc(OC)cc3)nc12	69.2%	86.6%	76.7%		52.8%	75.5%	89.3%	94.7%		38.5%
Clc1ccc2c(NCCCn3ccnc3)c3oc4ccccc4c3nc2c1	16.1%	33.2%	36.2%		22.1%	8.07% (active)	37.4%	13.3%	9.35% (active)	18.1%
CCN1CCN(S(=O)(=O)c2oc(-c3ccc(Cl)cc3)nc2C#N)CC1	95.6%	78.7%	33.2%		65%	93.2%	2.3% (active)	0.374% (active)		-86.6% (active)
N#Cc1nc(-c2ccccc2)oc1S(=O)(=O)N1CCCCC1	76.1%	62.5%	-82.2% (active)		17.4%	89.9%	4.27% (active)	0.441% (active)		-93.4% (active)
COc1cccc(COc2ccc(/C=C3/C(=O)Nc4cc(Cl)ccc43)cc2)c1	87.6%	91.1%	75.4%		90.6%	93%	82.6%	-25.9% (active)		96.9%
[Cl][Ru].c1ccc(-c2cc(-c3ccccn3)nc(-c3ccccn3)c2)cc1.c1ccc(-c2ccnc3c2ccc2c(-c4ccccc4)ccnc23)cc1	25.9%	-22.5% (active)	63.9%		-6.38% (active)	-20.2% (active)	0.187% (active)	-16.8% (active)	-40.3% (active)	6% (active)
c1ccc2c(NCCCN3CCOCC3)c3oc4ccccc4c3nc2c1	-19.6% (active)	3.3% (active)	-79.6% (active)		-27% (active)	-86.9% (active)	12%	-4.43% (active)	-12.1% (active)	-9% (active)
CCOC(=O)c1c(Nc2ccccc2)nn2c(N)c(C#N)c(-c3ccc(Cl)cc3)nc12	68.9%	53.1%	93.8%		31.5%	63.3%	83%	87.5%	86.9%	42.1%
Clc1ccc2oc3c(OCCCn4ccnc4)c4ccccc4nc3c2c1	71.9%	56.3%	43.9%		38.5%	8.47% (active)	59.6%	24.7%	32.5%	34.8%
O=C(CCN1C(=O)/C(=C/c2ccccc2)SC1=S)N1CCOCC1	82.3%	81.7%	72.9%		88.2%	90.5%	49.1%	89.4%	65.4%	67%
